The source of these data is PubChem BioAssay (NCI).

Test systems include T-47D breast; BT-549 breast; MDA-MB-435 melanoma; SW-620 colon; MCF7 breast; HCT-116 colon; HCC-2998 colon; KM12 colon.
Holding throughout (assay): NCI-60 one-dose screen, 48 h (100 = growth as untreated, 0 = no growth, -100 = all killed)
Conditions in all cases: 10 µM unless noted

Each structure is given as a SMILES string. This is part of a sample that, as a whole, favours compounds with a hit. Of some 83,000 tested, about 20% had one in any assay.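 Growth was measured after 48 h exposure to one concentration of compound in 96-well plates. Values under 10 count as active.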 Values without a mark were called inactive. Active and inactive are the calls of the source.

As to `Oc1ccc(N=Nc2ccc(N=Nc3ccccc3)cc2)cc1`, the growth with T-47D breast was 16.4%; with BT-549 breast, 49%; with MDA-MB-435 melanoma, 19.6%; with SW-620 colon, 44.7%; with MCF7 breast it was 22.8%; with HCT-116 colon, 33.3%. In addition, the growth in the test with HCC-2998 colon was 17.2%; in the test on KM12 colon, 27.8%.
Take `O=C(/C=C1\C(=O)N(Cc2ccccc2)c2ccccc21)c1ccc(OCCN2CCCCC2)cc1`: the growth was -56.3% (active) in the test on T-47D breast; 80.4% in the test on BT-549 breast; 96.1% in the test with MDA-MB-435 melanoma; -45.7% (active) with SW-620 colon; 3.98% (active) with MCF7 breast; -3.84% (active) with HCT-116 colon. For the same molecule, the growth in the test with HCC-2998 colon is 93.8%; with KM12 colon, 80.6%.
Take `N=C(N)N=Nc1ccc(NN=C(N)N)cc1`: the growth was 97.3% with T-47D breast; 88.9% in the test with BT-549 breast; 109% with MDA-MB-435 melanoma; 38.3% with SW-620 colon; 90.9% with MCF7 breast; 85.9% in the test on HCT-116 colon. Besides, the growth is 86.6% with HCC-2998 colon and 43.8% in the test on KM12 colon.
Consider `CCOC(=O)NNc1[nH]c(-c2ccc(OC)cc2)cc1C#N`, for which the growth was 44.1% with T-47D breast; 101% in the test with BT-549 breast; 85% in the test on MDA-MB-435 melanoma; 107% with SW-620 colon; 69.2% in the test on MCF7 breast; 85.4% in the test on HCT-116 colon. Also, the growth is 39.1% with HCC-2998 colon and 74.7% with KM12 colon.
`O=C(CCC(=O)N(CCO)CCO)N(CCO)CCO`: the growth in the test with T-47D breast is 98.5%; with BT-549 breast it was 93.5%; in the test with MDA-MB-435 melanoma it was 109%; in the test on SW-620 colon, 106%; in the test with MCF7 breast it was 94.6%; in the test on HCT-116 colon, 95.7%. Besides, the growth is 110% with HCC-2998 colon and 99.8% in the test with KM12 colon.
Turning to `CCc1c(C)c2ccc(OCC(=O)N=Nc3c(O)[nH]c4ccccc34)c(C)c2oc1=O`, the growth with T-47D breast was -53.3% (active); with BT-549 breast, 11.3%; in the test with MDA-MB-435 melanoma, 0.887% (active); with SW-620 colon, -29.2% (active); in the test with MCF7 breast, -4.72% (active); in the test with HCT-116 colon, -7.72% (active). Also, the growth in the test with HCC-2998 colon is -2.02% (active); with KM12 colon, -23.4% (active).
As for `COc1cc(NC(C)CCCN)c2nc(C)ccc2c1OC` (stereo unspecified), the growth with T-47D breast was 90.5%; with BT-549 breast it was 103%; with MDA-MB-435 melanoma, 121%; in the test on SW-620 colon, 104%; in the test on MCF7 breast, 47.1%; with HCT-116 colon, 102%. Moreover, the growth in the test on HCC-2998 colon is 87.2%; in the test on KM12 colon it was 103%.
With `O=C(N/N=C/c1cc(Cl)ccc1O)C(=O)N/N=C/c1cc(Cl)ccc1O`, the growth with T-47D breast was 73.5%; with BT-549 breast, 86.9%; in the test on MDA-MB-435 melanoma, 67.8%; in the test with SW-620 colon it was 61.3%; with MCF7 breast, 61.3%; in the test on HCT-116 colon it was 60.2%. The growth was 59.5% in the test with HCC-2998 colon and 59.1% in the test with KM12 colon.
Consider `O=C1Nc2ccccc2/C1=C/c1cn(CC(O)Cn2cc(/C=C3\C(=O)Nc4ccccc43)c3ccccc32)c2ccccc12` (stereo unspecified), for which the growth in the test on T-47D breast was -46.1% (active); in the test with BT-549 breast, -55.3% (active); in the test on MDA-MB-435 melanoma, -87.6% (active); in the test with SW-620 colon, -60.4% (active); in the test on MCF7 breast, -67.5% (active); in the test on HCT-116 colon it was -64.2% (active). The growth was -16.9% (active) in the test with HCC-2998 colon and -80.9% (active) with KM12 colon.
Turning to `CC(=O)c1cc(Nc2cc(C)nc(N)n2)cc(C(C)=O)c1`, the growth in the test on T-47D breast is 85.9%; in the test with BT-549 breast it was 98.7%; in the test with MDA-MB-435 melanoma it was 117%; in the test on SW-620 colon, 92.2%; in the test with MCF7 breast, 110%; in the test with HCT-116 colon it was 97%. The results for the growth with HCC-2998 colon and in the test on KM12 colon were 51.9% and 97.3%, respectively.
`CCn1cc(C(=O)O)c(=O)c2cc(F)c(N3CCN(S(=O)(=O)c4ccc(Cl)cc4)CC3)cc21`: the growth was 41.1% with T-47D breast; 12.6% in the test on BT-549 breast; 25.1% in the test with MDA-MB-435 melanoma; 24% with SW-620 colon; 14.3% in the test with MCF7 breast; 4.8% (active) with HCT-116 colon. In addition, the results for the growth in the test on HCC-2998 colon and in the test on KM12 colon were 24.5% and 4.3% (active), respectively.
For the molecule `CCC1(CC)C(OC)NC(Br)=C(C#N)C1(C#N)C(N)=O` (stereo unspecified), the growth is 113% in the test with T-47D breast; 104% in the test on BT-549 breast; 107% in the test on MDA-MB-435 melanoma; 101% in the test with SW-620 colon; 110% in the test on MCF7 breast; 110% in the test with HCT-116 colon. Also, the growth was 121% in the test with HCC-2998 colon and 103% with KM12 colon.
Take `COc1ccc(CN2C(=O)/C(=C\C(=O)c3ccc(OCCN4CCCC4)cc3)c3ccccc32)cc1`: the growth in the test with T-47D breast is 57.8%; with BT-549 breast, 92.5%; in the test with MDA-MB-435 melanoma it was 90.2%; in the test on SW-620 colon, 3.07% (active); with MCF7 breast, 32.4%; with HCT-116 colon, 18.5%. Also, the growth with HCC-2998 colon is 101%; with KM12 colon, 85.4%.
With `CCCC(C)c1cc(Cc2cc(Cl)cc(Cl)c2O)c(O)c(Cc2cc(Cl)cc(Cl)c2O)c1` (stereo unspecified), the growth in the test with T-47D breast is 6.27% (active); in the test on BT-549 breast it was -14.9% (active); with MDA-MB-435 melanoma, 7.24% (active); in the test on SW-620 colon it was 12.9%; in the test on MCF7 breast it was 4.88% (active); with HCT-116 colon, 4.58% (active). The growth with HCC-2998 colon was 8.08% (active); with KM12 colon, 9.12% (active).
On to `CSc1nc(N)n2nccc2n1`, for which the growth was 102% in the test with T-47D breast; 99.6% with BT-549 breast; 98.3% in the test on MDA-MB-435 melanoma; 97.9% in the test with SW-620 colon; 96% in the test with MCF7 breast; 99.2% in the test on HCT-116 colon. The growth is 100% in the test on HCC-2998 colon and 114% with KM12 colon.
`C=CCNCCC#N`: the growth was 96.3% in the test with T-47D breast; 105% in the test on BT-549 breast; 109% with MDA-MB-435 melanoma; 110% in the test on SW-620 colon; 99.5% in the test with MCF7 breast; 100% in the test with HCT-116 colon. Moreover, the growth with HCC-2998 colon was 116%; in the test on KM12 colon, 115%.
In the case of `Oc1ccccc1/C=N/N=C\c1ccccc1Cl`, the growth in the test with T-47D breast was 67.1%; in the test with BT-549 breast, 86.2%; in the test with MDA-MB-435 melanoma, 107%; in the test with SW-620 colon, 94.6%; in the test with MCF7 breast, 54.1%; in the test with HCT-116 colon it was 100%. Besides, the growth was 100% in the test on HCC-2998 colon and 88.4% in the test on KM12 colon.
As to `CCCCCCCCCCCCCCCCCC1=NCCN1CS(=O)(=O)O`, the growth in the test with T-47D breast is 57.4%; in the test on BT-549 breast, 93.5%; in the test with MDA-MB-435 melanoma, -19.9% (active); in the test on SW-620 colon, 4.2% (active); in the test with MCF7 breast, 30.3%; in the test with HCT-116 colon, 44.2%. Further, the growth in the test with HCC-2998 colon is 101%; in the test on KM12 colon it was 16.4%.
Consider `NC(CSC(c1ccccc1)(c1ccccc1)c1ccccc1)C(=O)NCC(=O)O` (stereo unspecified), for which the growth is 96.1% in the test on T-47D breast; 70.4% in the test on BT-549 breast; -5.86% (active) with MDA-MB-435 melanoma; 41.6% with SW-620 colon; 45% with MCF7 breast; 40.8% in the test on HCT-116 colon. Also, the growth was 28% in the test on HCC-2998 colon and 77.5% with KM12 colon.
`O=C(CCCC(=O)Nc1ccc(Cn2nnc3cc(Cl)c(Cl)cc32)cc1)Nc1ccc(CN2N=NC3C=C(Cl)C(Cl)=CC32)cc1` (stereo unspecified): the growth is 49% in the test with T-47D breast; 71.5% with BT-549 breast; 87.8% in the test on MDA-MB-435 melanoma; 85.8% with SW-620 colon; 66.6% in the test with MCF7 breast; 75.1% in the test with HCT-116 colon. Further, the growth is 90.2% with HCC-2998 colon and 79.9% in the test on KM12 colon.
On to `CCCCCCCCc1ccc(CCC(N)(CO)CO)cc1`, for which the growth with T-47D breast is 34%; in the test on BT-549 breast, 73.5%; with MDA-MB-435 melanoma, -43.6% (active); with SW-620 colon it was -83.8% (active); in the test with MCF7 breast it was -69% (active); in the test with HCT-116 colon it was -69.8% (active). Moreover, the results for the growth with HCC-2998 colon and with KM12 colon were -85.6% (active) and -66.5% (active), respectively.
On to `c1ccc2[nH]c(-c3ccc(OCCCCCOc4ccc(-c5nc6ccccc6[nH]5)cc4)cc3)nc2c1`, for which the growth was -60.3% (active) in the test with T-47D breast; -13.5% (active) in the test on BT-549 breast; 8.59% (active) with MDA-MB-435 melanoma; -3.03% (active) in the test on SW-620 colon; -39.3% (active) in the test on MCF7 breast; -21.8% (active) with HCT-116 colon. Also, the growth in the test with HCC-2998 colon is 14.8%; in the test on KM12 colon, 23.5%.
With `CCCCCCCCCCCCCCCCNC(=S)N/N=C/c1ccc(OC)cc1`, the growth was 103% with T-47D breast; 104% in the test with BT-549 breast; 107% in the test on MDA-MB-435 melanoma; 107% with SW-620 colon; 102% in the test on MCF7 breast; 89.6% in the test on HCT-116 colon. Also, the growth with HCC-2998 colon is 113%; in the test with KM12 colon, 97.9%.
As to `O=c1c(N=Nc2nccs2)c(-c2ccccc2)[nH]n1-c1nc(-c2ccccc2)cs1`, the growth with T-47D breast is 43.7%; in the test with BT-549 breast, 19%; in the test on MDA-MB-435 melanoma, 26.7%; in the test with SW-620 colon, 40.2%; with MCF7 breast, 59.1%; in the test on HCT-116 colon, 26.9%. Further, the growth was 42.2% in the test on HCC-2998 colon and 28.5% in the test on KM12 colon.
Consider `COc1ccccc1Nc1nnc(COc2ccc(CNC(=O)CCCC/C=C/C(C)C)cc2OC)o1`, for which the growth in the test with T-47D breast was 76.1%; with BT-549 breast, 85.6%; with MDA-MB-435 melanoma, 103%; in the test with SW-620 colon it was 105%; in the test on MCF7 breast, 87.1%; in the test on HCT-116 colon it was 86.8%. In addition, the growth was 105% with HCC-2998 colon and 95.5% in the test on KM12 colon.
Regarding `CCOC(=O)/C(C#N)=C(/CC)OCC`, the growth is 100% in the test with T-47D breast; 95.2% in the test with BT-549 breast; 105% with MDA-MB-435 melanoma; 102% in the test with SW-620 colon; 94.9% in the test on MCF7 breast; 92% with HCT-116 colon. Further, the growth in the test on HCC-2998 colon is 113%; in the test with KM12 colon, 97.7%.
With `CCOC(=O)NC1=NCC(C)(C)S1`, the growth in the test with T-47D breast was 93.8%; in the test with BT-549 breast, 106%; with MDA-MB-435 melanoma, 100%; with SW-620 colon, 103%; in the test with MCF7 breast it was 100%; in the test on HCT-116 colon, 105%. Further, the figures for the growth in the test on HCC-2998 colon and with KM12 colon were 98.3% and 101%, respectively.
